From PubChem BioAssay (Tox21) come the findings set out here.

A number with no mark means an inactive call. Results filed as inconclusive are left out. Activity calls are given as the source filed them. Unless noted, calls follow the shape of the dose curve; as a rule, active = well fitted curve in the direction sought with a large enough effect in the repeat runs; inconclusive = weak or mixed curves; inactive = no such curve, though single readings can be large; an effect the other way counts as inactive or inconclusive.

Test [1] is described as follows: qHTS assay to identify small molecule agonists of the androgen receptor (AR) signaling pathway in the presence of an antagonist - cell viability counter screen (AID 1259379).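 Also: MDA-kb2 human breast cancer cells carrying an MMTV luciferase reporter; series mostly up to about 92 µM; nearly all actives have a fitted effect of over 25% in size.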 Summed up:
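Cytotoxicity is assessed by CellTiter-Fluor in MDA-kb2 cells carrying an MMTV-driven luciferase reporter. Cells receive 3.0uM nilutamide plus compounds at 15 concentrations and incubate 16 hr at 37C without CO2 before fluorescence reading.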
In general terms: In qHTS, concentration-response curves come from the screen itself.

Test [2] in a line: qHTS assay to identify small molecule antagonists of the estrogen receptor beta (ER-beta) signaling pathway - cell viability counter screen (AID 1259382).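 Also: HEK293T cells carrying ER-beta-UAS-bla reporter stimulated with estradiol; series mostly up to about 92 µM; nearly all actives have a fitted effect of over 55% in size.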 Summed up: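 Cytotoxicity counter screen multiplexed with the beta-lactamase antagonist assay: GripTite HEK293T ER-beta-bla cells were treated 16 hr with test chemicals in the presence of 1nM 17-beta-estradiol, and viability was measured by CellTiter-Glo.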

Test [3] in a line: qHTS assay to identify small molecule agonists or antagonists of the thyroid stimulating hormone receptor (TSHR) signaling pathway - wild type cell line counter screen (AID 1259384; calls by dose curve). Summed up:
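Wild-type Hek293 cells, 800/well, 18 h at 37C, then compound with Ro20-1724 for 30 min RT. cAMP by HTRF (cAMP-d2/anti-cAMP cryptate), 1 h RT, fluorescence read. 15 concentrations, triplicates.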

Test [4] has as its target Thyrotropin receptor (Homo sapiens) (UniProt P16473). Briefly: qHTS assay to identify small molecule antagonists of the thyroid stimulating hormone receptor (TSHR) signaling pathway (AID 1259385; calls by dose curve; also: nearly all actives have a fitted effect of over 20% in size). The essentials:
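TSHR-HEK293 cells (800/well) plated 18 h, then compounds with Ro20-1724 and TSH at 1.5 ng/mL final, 30 min at room temperature. cAMP quantified by HTRF (cAMP-d2/anti-cAMP-cryptate, 1 h); 15 concentrations in triplicate.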

Test [5] can be described thus: qHTS assay to identify small molecule agonists of the estrogen receptor alpha (ER-alpha) signaling pathway in the presence of an antagonist - cell viability counter screen (AID 1259386).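 Also: cells exposed to compounds for 22 h at 37 °C before the viability read; nearly all actives have a fitted effect of over 30% in size.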 Also: potency is read from the fitted curve at half-maximal effect. The essentials: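 Cytotoxicity was measured in parallel with the ERE-luciferase agonist screen, in the same wells. The cells were VM7Luc4E2, which endogenously express ER-alpha, and treatment was with compounds plus 10.0nM ICI-182,780 for 22hr.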

Test [6] has as its target Progesterone receptor (Homo sapiens) (UniProt P06401). Description: qHTS assay to identify small molecule agonists of the progesterone receptor (PR) signaling pathway (AID 1346784; calls by dose curve; also: nearly all actives have a fitted effect of over 30% in size). The essentials:
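PR-UAS-bla HEK 293T cells (beta-lactamase reporter under UAS) in 2% charcoal-stripped FBS, dosed with 23 nL compound after 6 hr, incubated 16hr at 37C. LiveBLAzer B/G FRET substrate added, fluorescence read after 2 hours.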

Test [7] is described as follows: qHTS assay to identify small molecule agonists of the progesterone receptor (PR) signaling pathway - cell viability counter screen (AID 1346799; calls by dose curve; also: nearly all actives have a fitted effect of over 45% in size). The essentials:
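Counter screen in the PR-UAS-bla HEK293T wells (2% charcoal-stripped FBS, 16 h compound exposure at 37 C) after the bla read. CellTiter-Glo added, 30 min at room temperature, luminescence read as cell viability.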

A short description of test [8]: qHTS assay to identify small molecule antagonists of the TGF-beta/Smad signaling pathway - cell viability counter screen (AID 1346824). Also: nearly all actives have a fitted effect of over 50% in size. The essentials: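 SBE-bla HEK 293T cells, incubated overnight, then compound plus 0.25 ng/mL TGF-beta1 (stock added) for 5 hr at 37 C. Viability was read in the same wells by CellTiter-Glo luminescence after 30 min at room temperature.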

A short description of test [9]: qHTS assay to identify small molecule agonists of the TGF-beta/Smad signaling pathway - cell viability counter screen (AID 1346829). Also: top concentration of the series differs between compounds; nearly all actives have a fitted effect of over 45% in size. Summed up:
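Compound-treated SBE-bla HEK 293T cells (5 hr, 37 C) were assessed for viability with CellTiter-Glo in parallel with the reporter read.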

Test [10] in a line: qHTS assay to identify small molecule agonists of the TGF-beta/Smad signaling pathway (AID 1346859; active = well fitted activation curve with a large enough effect in the signal ratio in the repeat runs, not every such curve was filed as active; the % refers to the signal ratio; also: series mostly up to about 77 µM). Summed up: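 SBE-bla HEK293T cells plated overnight, then compound exposure for 5 h at 37 C. Beta-lactamase reporter read with LiveBLAzer B/G FRET substrate after 2 h at room temperature, fluorescence at 405 nm excitation, 460/530 nm emission.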
For test [11], the target named is Thyrotropin-releasing hormone receptor (Homo sapiens) (UniProt P34981). Briefly: qHTS assay to identify small molecule antagonists of the thyrotropin-releasing hormone receptor (TRHR) signaling pathway (AID 1346877; active = well fitted inhibition curve with a large enough effect in the repeat runs, not every such curve was filed as active; also: series mostly up to about 51 µM). The essentials:
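Antagonism is measured as suppression of the calcium response to 1 nM TRH in TRHR-HEK293 cells that have been dye-loaded for 2 h at 37 °C after overnight plating. Each compound is tested at 15 concentrations in triplicate.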

For test [12] the target is unchanged. Briefly: qHTS assay to identify small molecule agonists of the thyrotropin-releasing hormone receptor (TRHR) signaling pathway (AID 1346891; calls by dose curve; also: series mostly up to about 58 µM). The essentials: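 HEK293 cells expressing TRHR plated 18 h at 37 C/5% CO2, calcium dye-loaded 2 h at 37 C, then compound added (agonist mode); kinetic calcium fluorescence read 3 min at 1 s intervals; 15 concentrations in triplicate.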

The nature of test [13]: Human pregnane X receptor (PXR) small molecule agonists, qHTS cell viability counter screen (AID 1346977). Also: nearly all actives have a fitted effect of over 50% in size. Summed up:
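PXR-Luc HepG2 cells (2,000/well, 5% charcoal-stripped FBS) preincubated 5 hr, then exposed to compounds 24 hr at 37 C. Viability read in the same wells by CellTiter-Fluor fluorescence, reagent added at 23 hr, 1 hr incubation.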

Test [14] is described as follows: qHTS assay to identify small molecule agonists of the estrogen receptor beta (ER-beta) signaling pathway - cell viability counter screen (AID 1259380). Also: nearly all actives have a fitted effect of over 30% in size. Summed up: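 Cytotoxicity is measured in parallel with the reporter screen: after 16 hr compound exposure at 37C and a 2 hr LiveBLAzer step, CellTiter-Glo is added to the same ER-beta-UAS-bla HEK293T wells and luminescence read after 30 min.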

The target of test [15] is Progesterone receptor (Homo sapiens) (UniProt P06401). Briefly: qHTS assay to identify small molecule antagonists of the progesterone receptor (PR) signaling pathway (AID 1346795; active = well fitted inhibition curve with a large enough effect in the signal ratio in the repeat runs, not every such curve was filed as active; the % refers to the signal ratio). Summed up:
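PR-UAS-bla HEK293T cells with beta-lactamase reporter under UAS control, in 2% charcoal-stripped FBS, treated with compounds plus 1 nM promegestone (R5020, final) for 16 hr at 37C. Read-out: FRET beta-lactamase substrate fluorescence after 2 hr at room temperature.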

Test [16] in a line: qHTS assay to identify small molecule antagonists of the progesterone receptor (PR) signaling pathway - cell viability counter screen (AID 1346798). Also: series mostly up to about 92 µM; nearly all actives have a fitted effect of over 50% in size. The essentials: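 PR-UAS-bla HEK293T cells, 3,000/well in 2% charcoal-stripped FBS medium, dosed with compounds plus R5020 agonist and incubated 16 h at 37C. Viability then measured in the same wells by CellTiter-Glo luminescence after 30 min at RT.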

Progesterone receptor (Homo sapiens), sequence (P06401 whole entry, looked up): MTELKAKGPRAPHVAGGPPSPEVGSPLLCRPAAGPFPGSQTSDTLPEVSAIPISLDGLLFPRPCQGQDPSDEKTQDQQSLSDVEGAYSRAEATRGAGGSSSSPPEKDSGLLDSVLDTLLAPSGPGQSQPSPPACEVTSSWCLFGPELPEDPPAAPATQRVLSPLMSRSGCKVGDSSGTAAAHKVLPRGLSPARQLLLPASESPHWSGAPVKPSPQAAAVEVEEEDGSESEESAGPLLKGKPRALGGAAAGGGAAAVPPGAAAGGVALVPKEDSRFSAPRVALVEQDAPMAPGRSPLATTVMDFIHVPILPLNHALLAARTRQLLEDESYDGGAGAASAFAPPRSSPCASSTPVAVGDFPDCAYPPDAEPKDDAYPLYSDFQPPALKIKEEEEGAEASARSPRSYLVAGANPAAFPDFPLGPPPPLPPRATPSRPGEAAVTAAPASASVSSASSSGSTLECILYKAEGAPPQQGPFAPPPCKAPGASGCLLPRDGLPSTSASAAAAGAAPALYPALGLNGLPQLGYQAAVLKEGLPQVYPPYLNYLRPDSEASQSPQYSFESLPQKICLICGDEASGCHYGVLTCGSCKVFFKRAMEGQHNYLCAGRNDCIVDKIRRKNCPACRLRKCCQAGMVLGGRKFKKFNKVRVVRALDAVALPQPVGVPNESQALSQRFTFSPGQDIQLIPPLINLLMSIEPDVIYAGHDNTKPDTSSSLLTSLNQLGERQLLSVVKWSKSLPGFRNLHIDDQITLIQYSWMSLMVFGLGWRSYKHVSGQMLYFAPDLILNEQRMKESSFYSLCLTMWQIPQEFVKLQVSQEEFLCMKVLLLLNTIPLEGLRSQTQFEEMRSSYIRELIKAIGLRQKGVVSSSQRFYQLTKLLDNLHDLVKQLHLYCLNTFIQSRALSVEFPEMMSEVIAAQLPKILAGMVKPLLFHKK
Thyrotropin receptor (Homo sapiens), sequence (P16473 whole entry, looked up): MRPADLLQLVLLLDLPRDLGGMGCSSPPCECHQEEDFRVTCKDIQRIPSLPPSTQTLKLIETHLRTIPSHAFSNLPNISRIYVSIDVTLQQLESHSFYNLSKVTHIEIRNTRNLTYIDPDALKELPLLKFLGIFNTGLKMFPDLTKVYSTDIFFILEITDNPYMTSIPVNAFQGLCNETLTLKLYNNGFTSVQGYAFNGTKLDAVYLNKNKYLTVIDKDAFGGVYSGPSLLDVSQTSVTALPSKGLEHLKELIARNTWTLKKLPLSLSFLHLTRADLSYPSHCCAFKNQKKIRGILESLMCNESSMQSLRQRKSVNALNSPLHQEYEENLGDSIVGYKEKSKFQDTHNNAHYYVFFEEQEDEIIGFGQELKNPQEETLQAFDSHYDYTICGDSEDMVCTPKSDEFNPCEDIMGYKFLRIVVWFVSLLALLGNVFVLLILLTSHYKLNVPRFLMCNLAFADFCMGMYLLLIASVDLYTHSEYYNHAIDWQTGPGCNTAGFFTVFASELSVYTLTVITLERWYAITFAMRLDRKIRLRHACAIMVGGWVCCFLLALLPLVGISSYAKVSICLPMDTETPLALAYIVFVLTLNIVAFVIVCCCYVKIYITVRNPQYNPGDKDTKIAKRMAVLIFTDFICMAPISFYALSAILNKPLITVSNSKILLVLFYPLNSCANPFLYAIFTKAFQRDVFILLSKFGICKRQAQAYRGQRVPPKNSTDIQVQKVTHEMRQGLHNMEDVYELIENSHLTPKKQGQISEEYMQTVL
Thyrotropin-releasing hormone receptor (Homo sapiens), sequence (P34981 whole entry, looked up): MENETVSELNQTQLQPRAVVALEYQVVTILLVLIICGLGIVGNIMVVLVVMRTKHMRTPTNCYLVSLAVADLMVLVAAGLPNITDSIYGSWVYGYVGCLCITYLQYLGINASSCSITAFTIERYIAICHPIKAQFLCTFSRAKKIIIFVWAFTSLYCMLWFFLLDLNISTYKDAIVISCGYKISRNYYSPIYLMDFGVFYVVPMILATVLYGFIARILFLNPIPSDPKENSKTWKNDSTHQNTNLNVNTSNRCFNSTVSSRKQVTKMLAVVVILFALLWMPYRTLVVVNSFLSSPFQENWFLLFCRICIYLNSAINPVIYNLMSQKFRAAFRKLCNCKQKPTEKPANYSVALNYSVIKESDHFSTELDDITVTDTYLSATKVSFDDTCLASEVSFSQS

On to `CC(C)(C#N)Nc1nc(Cl)nc(NC2CC2)n1`, for which the Potency entry in [1], in [5], in [6], in test [7], in test [12] and in test [13] was “inactive” each time. For the same molecule, the molecule was classed as inactive in test [2], in test [3], in test [4], in test [8], in test [9] and in test [10]. The result in test [11] was inactive.
Regarding `CNCC(O)c1ccc(O)c(O)c1` (stereo not given), the Potency entry in test [1], in test [14], in test [6], in test [15], in test [16] and in [7] was “inactive” each time. Also, the Potency result in test [12] and in [13] was “inactive” in each case. The call in test [2], in test [4], in test [8], in test [9], in test [10] and in test [11] was inactive. Moreover, the Potency in test [5] was 29.8 µM (active).
In the case of `CC(C)=CCC/C(C)=C/C#N`, the Potency entry in [1], in test [5], in test [6], in test [16], in test [7] and in [12] was “inactive” each time. Moreover, the Potency entry in [13] is “inactive”. For the same molecule, the molecule was classed as inactive in test [2], in test [4], in test [8], in test [9], in test [10] and in [11].
As for `O=S(=O)(O)c1cccc2c(S(=O)(=O)O)cccc12`, the Potency entry in test [1], in [5], in test [6], in test [15], in test [7] and in test [12] was “inactive” in each case. In test [13], the Potency entry is “inactive”. Moreover, the call in test [2], in test [3], in test [4], in test [8], in [9] and in test [10] was inactive. Moreover, in [11], the outcome was inactive.
Take `CN(C)C(=O)Oc1ccc[n+](C)c1`: the Potency entry in test [1], in [14], in test [6], in [15], in test [16] and in test [7] was “inactive” each time. For the same molecule, the Potency entry in test [13] was “inactive”. The outcome in test [2], in [4], in [8], in test [9] and in [10] was inactive.
For `O=S(=O)(O)c1cccc2ccccc12`, the Potency result in test [1], in [14], in [6], in [15], in [16] and in test [7] was “inactive” each time. For the same molecule, the Potency entry in test [12] and in test [13] was “inactive” each time. For the same molecule, the result in [2], in test [3], in test [4], in test [8], in test [9] and in test [10] was inactive. The outcome in test [11] was inactive.
In the case of `COc1ccccc1OCC1CNC(=O)O1` (stereo not given), the Potency result in [1], in test [6], in [16], in [7], in [12] and in test [13] was “inactive” in each case. Further, the molecule was classed as inactive in test [2], in [3], in [4], in [8], in [10] and in [11].
In the case of `CO/N=C(\C(=O)N[C@@H]1C(=O)N2C(C(=O)O)=C(CSc3nc(=O)c(O)nn3C)CS[C@H]12)c1csc(N)n1`, the Potency entry in test [1], in [5], in test [6], in test [7], in test [12] and in [13] was “inactive” in each case. Moreover, the outcome in test [2], in [4], in [8], in [9], in test [10] and in test [11] was inactive.
Consider `CCCCCCCCCCCCCCCCCCO`, for which the Potency entry in test [1], in test [14], in test [6], in test [15], in [16] and in test [7] was “inactive” throughout. Moreover, the Potency entry in [12] and in test [13] was “inactive” each time. Further, the call in test [2], in test [3], in test [4], in test [8], in [9] and in test [10] was inactive. Besides, in [11], the outcome was inactive.
With `NCCCC(N)(C(=O)O)C(F)F` (stereo not given), the Potency result in test [1], in test [14], in [5], in [6], in test [15] and in [16] was “inactive” each time. The Potency entry in test [7], in [12] and in test [13] was “inactive” in each case. The call in [2], in test [4], in test [8], in test [10] and in test [11] was inactive.
